Source: PubChem BioAssay
Compounds with a hit are over-represented: about 10% of the library has one in this group of screens.
KB-V1 MDR tox: KB-V1 MDR subline cytotoxicity | KB-V1 MDR cells viability, CellTiter-Glo, 72 h | Potency, µM (titrated, usually from 46.1 µM), most hits filed as cytotoxic | hit rate 3.4% among 400,000; further: nearly all actives have a fitted effect of over 60% in size
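Cells of the MDR subline KB-V1 are plated, dosed with compound at multiple concentrations, and incubated 72 h at 37 degrees C; CellTiter-Glo is then added and luminescence read after 10 min.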
Gal4-VP16 FLuc: counter-screen for ROR gamma inhibitors: Gal4-VP16 reporter; Drosophila S2 Gal4-VP16 UAS-luciferase, luminescence, 20 h; Potency, µM (series often up to 53.6 µM), hits mostly inhibitors; hit rate 3.5% among 310,000;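 further: Gal4-VP16 expression switched on by copper sulfate through the metallothionein promoter; nearly all actives have a fitted effect of over 50% in size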
SW480 rerep: induces DNA re-replication in SW480 colon adenocarcinoma cells; SW480 DNA re-replication, Hoechst DNA content imaging, 48 h; Potency, µM (highest dose often 46.1 µM), hits mostly activators; hit rate 1.8% among 340,000; further: nearly all actives have a fitted effect of over 55% in size
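Hoechst fluorescence of nuclei (405 nm excitation, 500-530 nm emission) measured by plate-scanning imager after 48 hr compound exposure at 37 C; re-replication scored as increased number of nuclei with elevated intensity.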
KB-3-1 tox: kills parental KB-3-1 adenocarcinoma cells. KB-3-1 viability, CellTiter-Glo ATP luminescence, 72 h. AID 1347075. Potency, µM (doses to about 46.1 µM), most hits filed as cytotoxic. hit rate 1.4% among 400,000; further: nearly all actives have a fitted effect of over 60% in size
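KB-3-1 parental drug-naive adenocarcinoma cells in DMEM/10% FBS, incubated 72 h at 37 C with pin-transferred compounds across a concentration series. Viability by CellTiter-Glo luminescence; concentration-response curves fitted after normalization.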
RORg inh: ROR gamma (mouse) transcription inhibition | P51450 | Drosophila S2 Gal4-RORgamma UAS-luciferase reporter, 20 h | Potency, µM (series often up to 53.6 µM), usual class: inhibitors | hit rate 5.4% among 310,000 | AID 2551; further: nearly all actives have a fitted effect of over 60% in size
Target sequence (P51450 whole entry, looked up, the tested form may be a part): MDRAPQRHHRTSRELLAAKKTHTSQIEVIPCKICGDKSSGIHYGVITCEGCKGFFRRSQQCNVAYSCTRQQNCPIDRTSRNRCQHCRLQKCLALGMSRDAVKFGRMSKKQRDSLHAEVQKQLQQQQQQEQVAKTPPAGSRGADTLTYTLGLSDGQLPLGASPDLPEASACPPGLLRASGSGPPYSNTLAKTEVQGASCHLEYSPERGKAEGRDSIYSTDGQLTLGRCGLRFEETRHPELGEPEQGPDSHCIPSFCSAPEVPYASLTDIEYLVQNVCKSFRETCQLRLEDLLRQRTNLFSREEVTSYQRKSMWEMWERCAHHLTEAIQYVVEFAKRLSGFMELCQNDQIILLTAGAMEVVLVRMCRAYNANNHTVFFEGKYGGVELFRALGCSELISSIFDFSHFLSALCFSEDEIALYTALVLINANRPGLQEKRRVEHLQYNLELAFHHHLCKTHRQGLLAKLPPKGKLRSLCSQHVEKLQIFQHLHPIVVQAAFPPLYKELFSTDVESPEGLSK
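Schneider cells (Drosophila), stable Gal4 DBD–ROR gamma + UAS-luc; 1 hr cmpd preincubation; Cu2+ induction 700 uM final; 20 hr ambient; luminescence.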
MCF10A rereplic: DNA re-replication induction in MCF 10a cells; MCF 10A DNA re-replication, Hoechst nuclear intensity, 48 h; hit rate 2.9% among 350,000; Potency, µM (highest dose often 46.1 µM), usual class: activators; further: nearly all actives have a fitted effect of over 50% in size
Hits are given with their value; – = inactive; ? = inconclusive; · = not tested or not shown; [ ] = remark or other dose. The call rests on the fitted dose curve; in most records, active means well fitted curve in the direction sought with a large enough effect; inconclusive means small, poorly fitted or top-dose-only effect, or another doubt; inactive means no such curve, though single readings can be large; an effect the other way counts as inactive or inconclusive.

SMILES	KB-V1 MDR tox	Gal4-VP16 FLuc	SW480 rerep	KB-3-1 tox	RORg inh	MCF10A rereplic
Cc1ccc(NC2=CC(=O)CC(C)(C)C2)cc1C	16µM	–	–	–	–	–
COc1cccc(NC(=S)N/N=C2/CCCCc3ccccc32)c1	–	5µM	–	?	3.5µM	?
Cc1nn(C)c(C)c1NC(=O)CCl	–	–	–	12µM	–	–
CC(=O)c1c(C)[nH]c(C(=O)OCc2ccccc2F)c1C	4.61µM	–	–	–	?	–
Cc1cc(C(=O)Nc2ccccn2)no1	–	·	–	–	–[0.365 µM]	–
CC1OC(OC2C(CO)OC(OC3C(CO)OC(O)C(O)C3O)C(O)C2O)C(O)C(O)C1NC1C=C(CO)C(O)C(O)C1O (stereo not drawn)	·	–	·	·	–	·
COc1ccc(OC)c(Nc2nc(-c3ccncc3)nc3ccccc23)c1	?	–	?	–	–	?
O=c1[nH]c2cc3c(cc2cc1C(c1nnnn1C1CCCC1)N1CCSCC1)OCCO3 (stereo not drawn)	10µM	–	–	?	–[10 µM]	–
Cc1ccc(C(=O)NC(=S)NCC(=O)c2ccccc2)cc1	–	?	–	–	?	–
Cc1cccc(CNC(=O)c2ccc(N3Cc4ccccc4Oc4ncccc43)s2)c1	–	·	·	–	·	·
O=C(C[n+]1cccc(Br)c1)c1ccc(O)c(O)c1	–	·	·	?	·	·
NC(=O)C1(N2CCCCC2)CCN(Cc2ccccc2Cl)CC1	?	–	11.6µM	–	–	16.4µM
N#Cc1ccccc1C[C@H](N)C(=O)NC[C@H]1O[C@@H](n2cnc3c(N)ncnc32)[C@H](O)[C@@H]1O	–	·	·	–	·	·
CCC(C)c1ccc(O)c(NC(=S)NC(=O)c2cccnc2)c1 (stereo not drawn)	–	1.3µM	?	–	0.56µM	?
Cc1noc(C)c1-c1ccc2ncnc(NCc3ccccc3F)c2c1	·	11µM	·	·	–	·
Fc1ccc(CN2CCCN(C(=S)Nc3ccc(F)cc3)CC2)cc1	–	–	–	–	–	?
COc1ccc(N2C3=C(CC4=C2CC(C)(C)CC4=O)C(=O)CC(C)(C)C3)cc1	–	–	–	?	–	–
COC(=O)Cn1ncc2c3ccccc3n(Cc3ccccc3)c2c1=O	23µM	–	–	–	–	–
O=C(NC1CCCCCC1)c1cccc(COCC(F)(F)F)c1	23.1µM	–	–	–	?	–
CCCCn1c(=O)n(-c2cc(OC)ccc2OC)c(=O)c2c3c(sc21)CN(C(C)=O)CC3	?	·	·	–	·	·
CCS(=O)(=O)c1ncc(Cl)c(C(=O)Nc2ccc(S(=O)(=O)N(C)c3ccccc3)cc2)n1	?	2.8µM	10µM	2.6µM	2.8µM	?
COc1ccc(CC(=O)Nc2c(C(=O)Nc3ccccc3F)oc3ccccc23)cc1	–	·	·	–	·	·
CCCCc1nc(NCCNC(=O)c2ccco2)c(C#N)c2c1CSC(C)(C)C2	2.31µM	–	?	–	–	?
Cc1ccc(S(=O)(=O)N(C)C)cc1NC(=O)CSc1nc2ccccc2[nH]1	15µM	–	–	–	–	?
Cc1ccc(CN2CCN(/N=C/c3cccn3C)CC2)c(C)c1	–	–	–	–	–	–
SMILES	KB-V1 MDR tox	Gal4-VP16 FLuc	SW480 rerep	KB-3-1 tox	RORg inh	MCF10A rereplic
COc1ccc2c(c1)C(C)=CC(C)(C)N2S(=O)(=O)c1ccc(NC(C)=O)cc1	–	–	1.5µM	2.1µM	–	?
Cc1cnc(CNc2nc(-c3ccc(N(C)C)cc3)nc3ccccc23)cn1	·	11.2µM	·	·	?	·
COC(=O)CN=C1OC(=O)N2C(=O)C3=C4C(C[C@H]5C(=O)N(c6ccccc6)C(=O)[C@H]5[C@H]4[C@@]12Cc1ccccc1)[C@H]1C(=O)N(c2ccccc2)C(=O)[C@H]1[C@H]3C (stereo partly drawn)	·	–	·	·	–	·
COc1cccc(Cn2c(=O)c3ccccc3n3nc(C)cc23)c1	20.6µM	–	–	?	–	?
c1ccc(CN2CCC3CC2c2c3cccc2N2CCOCC2)cc1 (stereo not drawn)	–	·	·	–	·	·
Cc1ccc(C(=O)NC(=C(Cl)Cl)S(=O)(=O)c2ccc(Cl)cc2)cc1	–	?	?	?	?	?
Cc1ccc(OCC(=O)Nc2ccc(N3CCCC3)cc2)cc1C	–	–	–	–	–	–
COc1ccccc1-c1nnc2sc(-c3ccc(N(C)C)cc3)nn12	0.058µM	–	?	0.29µM	?	?
Cc1cc(NCc2ccccn2)n2nc(C)c(-c3ccccc3)c2n1	–	0.32µM	?	–	0.71µM	–
COCCNC(=O)C1(C)CCCN(C(=O)COc2ccccc2)C1 (stereo not drawn)	–	·	·	–	·	·
CN(C)C(=S)NC(=O)c1cccc(Cl)c1	–	2µM	–	–	0.56µM	–
CCCCC(=O)N1C/C=C\C(c2ccc(OC)cc2)N(Cc2ccc(F)cc2)C(=O)C1C (stereo not drawn)	·	–	·	·	–	·
O=C(COC(=O)c1ccccc1O)NNC(=O)c1ccc(Br)cc1	–	·	–	–	·	–
O=C(NCc1ccccc1)C(c1ccccc1)n1c(C2CC2)nc2ccccc21 (stereo not drawn)	?	·	·	–	·	·
COc1ncc2nc(C)c(=O)n(C)c2n1	·	–	·	·	–	·
COc1ccc(Nc2cc(Nc3cc(OC)c(OC)c(OC)c3)ncn2)cc1	?	–	–	–	–	?
COc1ccc(-c2coc3cc(OC(C)=O)cc(OC(C)=O)c3c2=O)cc1	·	–	·	·	–	·
O=C(N[C@H]1CCCc2ccccc21)O[C@@H]1C(=O)c2cc(Br)ccc2O[C@H]1c1ccc2c(c1)OCO2	·	–	·	·	–	·
COc1ccc(OC)c(-n2c(N)c(C(=O)NCC3CCCO3)c3nc4ccccc4nc32)c1 (stereo not drawn)	–	–	16µM	–	–	8.2µM
Cc1cccc(N(C)C(=O)Cn2cnc3nc4c(cc3c2=O)CCCC4)c1	–	·	·	–	·	·
COC(=O)c1cccc(NC(=O)Nc2ccc(Cl)cc2)c1	?	–	–	–	–	?
Cc1noc(NS(=O)(=O)c2ccc(N/C=C/C(=O)c3ccc(F)cc3)cc2)c1C	?	–	–	–	–	–
COc1ccccc1CNC(=O)CCC(=O)N1Cc2ccccc2Oc2ncccc21	–	·	·	–	·	·
CCOc1ccc(C(=O)N/N=C/c2ccccc2[N+](=O)[O-])cc1	?	?	–	–	–	–
CC(C)CC1(C(=O)NCc2cc(F)cc(C(F)(F)F)c2)C=CCN1C(=O)c1ccccc1 (stereo not drawn)	–	–	–	–	–	1.5µM
CC(=O)Nc1nnc(SCC(=O)N2CCCc3ccccc32)s1	–	–	–	–	–	1.8µM
C=C(C)C(O)/C=C/CCCCCCC (stereo not drawn)	·	–[10 µM]	·	·	–[10 µM]	·
COc1ccc(C(=O)Nc2c(Cl)cc(Cl)cc2C(=O)NCc2ccco2)cc1	7.31µM	–	–	–	?	–
CC(C)c1ccc(NC(=O)c2snc3ccc(Cl)cc23)cc1	?	–	?	0.052µM	?	?
